Nrf2 activator = activators of Nrf2 (ARE) signaling; AREc32 ARE-luciferase reporter (MCF7-derived line), luminescence, 24 h; 410,000 compounds, 0.31% hits; AID 624171; Potency, µM (highest dose often 46.1 µM), usual class: activators; also: nearly all actives have a fitted effect of over 65% in size
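ARE-driven firefly luciferase activity in AREc32 cells measured after a 24 hr compound exposure at 37 deg C, using Steady-Glo reagent and a 30 min room-temperature hold.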
IL-2 act = activators of IL-2; 360,000 compounds, 0.065% hits; activation, % (series mostly up to about 46 µM); IL-2 activation reporter assay, cell-based qHTS; stimulated with anti-CD3/CD4/CD28 beads; in transgenic mouse T cells; in the data active = activation above about 50%; inconclusive = mostly about 30% to 49%
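First, unstimulated transgenic mouse T cells were exposed to compound for 60 min. Next, anti-CD3/anti-CD4-coated beads with anti-CD28 were added. Finally, after 18 h at 37 degrees C, EGFP and DsRed were imaged.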
ELG1 repair inh = blocks ELG1-dependent DNA repair in HEK293T cells. Potency, µM (top dose mostly 46.1 µM), usual class: inhibitors. 330,000 compounds, 2.3% hits. HEK293T ELG1-luciferase reporter, luminescence, 16 h; DNA damage induced by 5-fluorouridine; also: nearly all actives have a fitted effect of over 55% in size
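Cells (2,000 per well) received 5-fluorouridine plus test compound or DMSO and were incubated 16 hr at 37 °C, 5% CO2. Luciferase activity was read by luminescence 30 min after ONE-Glo addition; signal suppression marked inhibition of damage-induced ELG1 function.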
BRCA1 expr act = BRCA1 expression activation | MCF7-BRCA1-FFLuc reporter, luminescence, 48 h; response scale: scaled: vehicle 0%, 10 µM genistein 100% | Potency, µM (series often up to 46.1 µM), hits mostly activators | 380,000 compounds, 1.1% hits | AID 624202; also: nearly all actives have a fitted effect of over 80% in size
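Cells: MCF7-BRCA1-FFLuc, 2000/well. Exposure: 48 h, 37 °C, 5% CO2. Read: luminescence, 15 min post-substrate. Controls: genistein 10 microM (maximal activation), DMSO (neutral).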
Each line names hits and unclear results; the compound was inactive in the other large screens; ! = not active in a repeat. Compounds with a hit are over-represented: about 3.1% of the library has one in this group of screens. Unless noted, calls follow the shape of the dose curve; as a rule, active = well fitted curve in the direction sought with a large enough effect; inconclusive = small, poorly fitted or top-dose-only effect, or another doubt; inactive = no such curve, though single readings can be large; an effect the other way counts as inactive or inconclusive.

CN(c1ccccc1)S(=O)(=O)c1cc(C(=O)N2CCN(c3ccccn3)CC2)ccc1Cl	ELG1 repair inh 15µM
CC(C)(C)C1CCC(C(=O)Nc2ccc(N3CCOCC3)cc2N2CCOCC2)CC1 (configuration not stated)	ELG1 repair inh 15µM
Cc1cc(C)c2c(=O)cc(CSc3nnc(-c4ccccc4)n3C)[nH]c2c1	none (no result: IL-2 act, ELG1 repair inh, BRCA1 expr act)
N#CC1=C(N)N2C(=C(C#N)C1c1cccc(Br)c1)Nc1ccccc12 (configuration not stated)	ELG1 repair inh 2.9µM
CCOCCCn1c(SCC(=O)Nc2ccccc2Cl)nc2c(oc3ccccc32)c1=O	none (no result: IL-2 act, ELG1 repair inh)
Cn1c(O)c(N=NC(=S)Nc2ccccc2F)c2cc(S(=O)(=O)N3CCOCC3)ccc21	ELG1 repair inh 1.8µM
COc1ccccc1C1=NOC(CN2C(=O)c3ccccc3S2(=O)=O)C1 (configuration not stated)	ELG1 repair inh inconclusive, BRCA1 expr act inconclusive
Cn1cc(C(=O)NCC2COc3ccccc3O2)c(=O)c2cc(S(=O)(=O)N3CCCCC3)ccc21 (configuration not stated)	ELG1 repair inh 18µM
COC(=O)c1cnc(SCC(=O)c2ccccc2)n1C	ELG1 repair inh inconclusive, BRCA1 expr act inconclusive
O=C(Nc1cccc(Cl)c1)c1ccncc1	none
N=c1c2c(n(Cc3ccc([N+](=O)[O-])cc3)c3c1CCC3)CCCC2	ELG1 repair inh 8.2µM
CCCCc1cc(=O)oc2cc(OCC(=O)Nc3ccccn3)ccc12	Nrf2 activator 13µM, ELG1 repair inh inconclusive
O=C(/C=C/c1ccc(Cl)cc1Cl)Nc1ccncc1	Nrf2 activator inconclusive, ELG1 repair inh inconclusive
O=C(C[C@H]1C/C=C\C[C@@H](Cc2ccc(F)cc2)C(=O)OC[C@H]2CCCN2C1=O)N[C@H](CO)Cc1ccccc1	none
COc1ccc(C(=O)CC(=O)c2ccccc2O)cc1OC	ELG1 repair inh inconclusive, BRCA1 expr act 12.6µM
N#C/C(=C\C=C\c1ccccc1)c1nc(-c2ccc3c(c2)OCO3)cs1	IL-2 act 95
NS(=O)(=O)c1ccc(CNc2ccc3ccccc3n2)cc1	ELG1 repair inh inconclusive, BRCA1 expr act 8.9µM
CCN=C1S/C(=C\c2ccc(O)c(OCC)c2)C(=O)N1CC	ELG1 repair inh inconclusive
COc1ccccc1N1CCN(C(=O)c2ccc(S(=O)(=O)N3CCCCCC3)cc2)CC1	ELG1 repair inh 14.6µM
CC(=O)N1c2ccc(S(=O)(=O)N3CCC(C(=O)NCc4ccc(C)cc4)CC3)cc2CC1C (configuration not stated)	ELG1 repair inh inconclusive
CC(=O)Nc1ccc2c(c1Br)Cc1ccccc1-2	BRCA1 expr act 3.2µM (no result: ELG1 repair inh)
O=C(N/N=C/c1ccccc1F)NC12CC3CC(CC(C3)C1)C2	ELG1 repair inh inconclusive, BRCA1 expr act 5µM
COCCNC(=O)c1ccc(C)cc1C	ELG1 repair inh inconclusive
COc1ccccc1NC(=O)CSc1nnc(-c2ccoc2C)o1	ELG1 repair inh inconclusive, BRCA1 expr act 7.9µM
CCOc1ccc(N/C(C)=C\C(=O)c2ccc3c(c2)OCCO3)cc1	ELG1 repair inh inconclusive, BRCA1 expr act 12.6µM
N/C(=N\OC(=O)c1cccc(F)c1)c1ccccc1	Nrf2 activator 11µM, ELG1 repair inh inconclusive
Cc1cc(Br)ccc1NC(=O)CSc1c2c(nc3ccccc13)CCC2	none (no result: IL-2 act, ELG1 repair inh, BRCA1 expr act)
O=C1Nc2ccccc2Oc2cc(Oc3ccc(Cl)cc3)ccc21	none (no result: IL-2 act, ELG1 repair inh, BRCA1 expr act)
COc1cccc(-c2nc(CS(=O)(=O)CC(=O)NCCc3ccc(OC)cc3OC)c(C)o2)c1	ELG1 repair inh 23µM
O=C1/C(=C/c2cccs2)COc2ccccc21	Nrf2 activator inconclusive, ELG1 repair inh inconclusive
COc1cccc(CNC(=O)C2CCN(Cc3cc4ccccc4n3Cc3ccc(C)cc3)CC2)c1	none (no result: IL-2 act, ELG1 repair inh, BRCA1 expr act)
COc1ccc(NC(=O)Cn2nnnc2-c2ccccc2F)c(C)c1	none (no result: IL-2 act, ELG1 repair inh, BRCA1 expr act)
O=C(Nc1nnc(-c2ccco2)s1)C1CCN(S(=O)(=O)c2ccc(Cl)cc2)CC1	none
Cn1cc(/C=C/c2cc[n+](C)cc2)c2cc(Cl)ccc21	IL-2 act 104, ELG1 repair inh inconclusive
O=C(Cc1ccc(S(=O)(=O)N2CCOCC2)s1)Nc1ccc(N2CCOCC2)cc1	ELG1 repair inh inconclusive
CCOc1ccc(NC(=O)Nc2ccccc2SC)cc1	ELG1 repair inh inconclusive, BRCA1 expr act 2.82µM
O=C(c1ccc(CNS(=O)(=O)c2ccc(F)cc2)cc1)N1CCCCCC1	none (no result: ELG1 repair inh)
COc1ccc(COCC(O)CN2CCC(CN3C(=O)c4cccc5cccc(c45)C3=O)CC2)cc1OC (configuration not stated)	ELG1 repair inh inconclusive
C=CCN=C1SCC(=O)N1S(=O)(=O)c1ccc(C)cc1	none
c1ccc(CN2CCN(c3nc(-c4ccccn4)nc4ccccc34)CC2)cc1	ELG1 repair inh 8.2µM
COc1ccc(Oc2nccc(-c3ccccc3)c2C#N)cc1	ELG1 repair inh inconclusive, BRCA1 expr act 5µM
O=C(NC1CCCC1)c1cc(-c2ccccc2O)on1	ELG1 repair inh inconclusive, BRCA1 expr act 2.82µM
Cc1cccnc1NC(=O)c1ccc(OCC2CCCO2)cc1 (configuration not stated)	ELG1 repair inh inconclusive
COc1ccc(NC(=O)c2sc3nc(-c4cccnc4)ccc3c2N)cc1OC	IL-2 act 94
Cc1ccc(C2CC(=O)n3nc(-c4ccc(Cl)cc4)nc3S2)cc1 (configuration not stated)	none (no result: IL-2 act, ELG1 repair inh, BRCA1 expr act)
O=C(Nc1ccc(N2CCOCC2)cc1)c1cccc(S(=O)(=O)N2CCCCC2)c1	ELG1 repair inh 16µM
COc1ccc(C(C(=O)Nc2ccc(F)cc2)N2CCN(C(=O)c3ccco3)CC2)cc1 (configuration not stated)	none (no result: Nrf2 activator, ELG1 repair inh, BRCA1 expr act)
CCOC(=O)C1=C(C)NC(C)=C(C(=O)OCC)C1C(=O)OCC(=O)N1c2ccccc2CC1C (configuration not stated)	ELG1 repair inh 23.1µM
O=C(Nc1ccc(Cl)cc1)C1CCCN(c2ncnc3c2nc2n3CCCCC2)C1 (configuration not stated)	ELG1 repair inh 23µM
Cc1ccc(N=C2NC(=O)/C(=C/c3cccn3C)S2)cc1	ELG1 repair inh inconclusive, BRCA1 expr act 3.5µM
CCN(CC)S(=O)(=O)c1ccc2c(c1)C(=NO)c1cc(S(=O)(=O)N(CC)CC)ccc1-2	ELG1 repair inh 7.3µM
CCOc1cc(NC(=O)c2ccco2)c(OCC)cc1NC(=O)c1ccco1	none
Cc1ccc(C)c(Cn2nnc3c(=O)[nH]c(C4CCN(S(=O)(=O)c5ccc(S(=O)(=O)N(C)C)cc5)CC4)nc32)c1	none
CCN(CC(=O)Nc1ccc(NC(C)=O)cc1)C(=O)c1cc(-c2ccccc2)nn1-c1ccccc1	ELG1 repair inh inconclusive
C[C@H](CO)N1C[C@H](C)[C@@H](CN(C)S(=O)(=O)c2cccs2)Oc2ccc(NC(=O)Nc3ccccc3)cc2C1=O	ELG1 repair inh 23µM
COc1ccccc1CN1CCN(C2CCN(C(=O)NC(C)C)CC2)C(=O)C1=O	none (no result: IL-2 act, ELG1 repair inh, BRCA1 expr act)
N/C(=N\OC(=O)c1ccc(Cl)cc1)c1ccc(Cl)cc1	ELG1 repair inh inconclusive, BRCA1 expr act 11µM
COc1ccc(NC(=O)c2cccc3c2C(=O)c2ccc(-c4ccc(F)cc4OCc4ccccc4)cc2S3(=O)=O)cc1	none
Cc1cc(C(C)(C)C)cc(C)c1Cn1c2[n+](c3ccc(C(F)(F)F)cc31)CCCCC2	ELG1 repair inh 15µM
